Assay outcomes as filed in PubChem BioAssay.
This is a sample that favours compounds with a hit; in the whole collection about 0.32% have one here.
TcdB inh: TcdB glycohydrolase inhibitors, primary screen, biochemical, single point, plate reader; Toxin B (Clostridioides difficile), P18177; TcdB glycohydrolase enzymatic assay; inhibition, % at 9.99 µM; 350,000 tested, 0.24% active; AID 652162, 2013; in the data active = inhibition above about 10%
Target sequence (P18177 whole entry, looked up): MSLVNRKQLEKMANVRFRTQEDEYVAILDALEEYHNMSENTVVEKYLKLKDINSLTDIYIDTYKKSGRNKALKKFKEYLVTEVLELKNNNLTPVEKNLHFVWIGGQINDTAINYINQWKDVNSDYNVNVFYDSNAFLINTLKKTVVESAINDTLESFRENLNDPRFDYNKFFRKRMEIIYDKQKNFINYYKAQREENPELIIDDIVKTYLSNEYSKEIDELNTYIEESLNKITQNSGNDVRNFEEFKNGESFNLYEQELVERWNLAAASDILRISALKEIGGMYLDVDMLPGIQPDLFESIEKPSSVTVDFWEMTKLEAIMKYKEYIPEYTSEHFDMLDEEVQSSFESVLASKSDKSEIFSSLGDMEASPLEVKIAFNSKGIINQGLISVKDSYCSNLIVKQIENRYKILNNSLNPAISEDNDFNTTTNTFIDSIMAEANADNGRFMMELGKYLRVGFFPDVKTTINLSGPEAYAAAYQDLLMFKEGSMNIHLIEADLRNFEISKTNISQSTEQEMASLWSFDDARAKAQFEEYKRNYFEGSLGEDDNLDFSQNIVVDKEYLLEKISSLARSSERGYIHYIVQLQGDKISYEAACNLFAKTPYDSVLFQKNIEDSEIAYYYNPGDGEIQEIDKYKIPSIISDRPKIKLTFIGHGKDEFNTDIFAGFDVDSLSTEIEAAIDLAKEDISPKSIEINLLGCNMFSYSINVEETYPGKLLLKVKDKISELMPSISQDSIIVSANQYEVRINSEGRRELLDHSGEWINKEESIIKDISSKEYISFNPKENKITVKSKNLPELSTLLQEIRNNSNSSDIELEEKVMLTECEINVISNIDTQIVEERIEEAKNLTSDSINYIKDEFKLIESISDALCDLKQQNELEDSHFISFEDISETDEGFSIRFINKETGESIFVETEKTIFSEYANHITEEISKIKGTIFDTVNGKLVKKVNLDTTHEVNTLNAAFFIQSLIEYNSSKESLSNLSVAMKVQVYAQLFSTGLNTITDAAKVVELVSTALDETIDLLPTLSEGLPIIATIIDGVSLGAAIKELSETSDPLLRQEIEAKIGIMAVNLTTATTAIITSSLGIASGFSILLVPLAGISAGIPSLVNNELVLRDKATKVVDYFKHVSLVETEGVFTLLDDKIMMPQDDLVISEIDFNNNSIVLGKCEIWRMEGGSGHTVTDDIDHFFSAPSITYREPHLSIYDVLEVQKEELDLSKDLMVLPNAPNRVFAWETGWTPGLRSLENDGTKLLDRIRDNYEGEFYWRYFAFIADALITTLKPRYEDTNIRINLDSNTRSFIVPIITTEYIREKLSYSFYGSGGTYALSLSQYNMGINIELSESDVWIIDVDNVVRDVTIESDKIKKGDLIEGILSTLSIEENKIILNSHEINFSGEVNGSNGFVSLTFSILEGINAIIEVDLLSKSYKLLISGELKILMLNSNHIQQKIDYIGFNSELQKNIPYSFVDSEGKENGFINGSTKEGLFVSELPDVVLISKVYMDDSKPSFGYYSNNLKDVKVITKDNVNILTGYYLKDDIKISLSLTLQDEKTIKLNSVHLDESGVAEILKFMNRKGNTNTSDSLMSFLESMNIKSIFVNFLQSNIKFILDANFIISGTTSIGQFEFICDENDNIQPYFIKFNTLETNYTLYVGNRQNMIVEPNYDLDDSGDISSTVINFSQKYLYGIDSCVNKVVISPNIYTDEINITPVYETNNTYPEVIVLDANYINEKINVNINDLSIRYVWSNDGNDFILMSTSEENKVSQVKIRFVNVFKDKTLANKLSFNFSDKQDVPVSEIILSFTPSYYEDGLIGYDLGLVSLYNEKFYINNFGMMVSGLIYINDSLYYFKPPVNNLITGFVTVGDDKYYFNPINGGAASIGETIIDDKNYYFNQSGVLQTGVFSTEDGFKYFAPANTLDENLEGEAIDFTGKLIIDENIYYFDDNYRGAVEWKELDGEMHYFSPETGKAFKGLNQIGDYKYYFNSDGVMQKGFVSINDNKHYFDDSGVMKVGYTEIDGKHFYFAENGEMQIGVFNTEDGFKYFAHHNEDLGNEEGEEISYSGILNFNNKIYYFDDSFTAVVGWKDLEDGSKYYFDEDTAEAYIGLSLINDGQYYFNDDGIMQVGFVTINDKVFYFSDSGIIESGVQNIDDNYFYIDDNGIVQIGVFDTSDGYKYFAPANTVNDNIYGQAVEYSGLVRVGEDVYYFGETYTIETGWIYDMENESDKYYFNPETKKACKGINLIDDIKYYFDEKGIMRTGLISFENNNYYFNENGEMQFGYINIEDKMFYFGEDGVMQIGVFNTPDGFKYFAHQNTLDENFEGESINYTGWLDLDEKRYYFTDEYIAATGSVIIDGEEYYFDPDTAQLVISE
BioA inh-1: M. tuberculosis BioA enzyme inhibitors, primary screen, biochemical, plate reader, single point, HTS; 7,8-diaminopelargonic acid synthase BioA (Mycobacterium tuberculosis); inhibition, % at 9.99 µM; purified M. tuberculosis BioA enzyme; 360,000 tested, 0.096% active; in the data active = inhibition above about 40%; inconclusive = no clear call, values can overlap the other calls
Yp Topo-I inh: Yersinia pestis topoisomerase I inhibitors, primary screen, biochemical, cleavage product accumulation, plate reader, single point | DNA topoisomerase I (Yersinia pestis CO92) | Y. pestis Topo-I cleavage product accumulation | activity, % at 10 µM | 360,000 tested, 0.064% active; in the data active = activity above about 50%, passing the limit was not always enough; inconclusive = no clear call, values can overlap the other calls
BioA inh-2: Mtb BioA enzyme inhibitors, dose response, biochemical, plate reader, cherry-pick samples, set 03; shares compounds with BioA inh-1; 310 tested, under 10 active; max activity, %; purified BioA enzyme; AID 651679, 2012;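 note: top concentration of the dilution series was 10 µM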
HepG2 tox 2: cytotoxicity in HepG2 cells, dose response, cytotoxicity control, cell-based, plate reader, cherry-pick, two tests; max activity, %; 310 tested, under 10 active; shares compounds with BioA inh-1
3T3 cytotox 5: cytotoxicity in NIH3T3 fibroblasts, dose response, cytotoxicity control, cell-based, plate reader, cherry-pick, two tests | AID 651900, 2012 | shares compounds with BioA inh-1 | 310 tested, under 10 active | activity change, negative = cytotoxicity, % at 26 µM
Of the large screens only hits and unclear results are named; the others gave an inactive call (follow-up assays come after a bar, where shown). Unless noted, the rule behind the calls is not given here.

COc1ccc(CN2C[C@H](O)COC[C@H]3O[C@H](CC(=O)NCc4ccccc4Cl)CC[C@@H]32)cc1	none (no result: Yp Topo-I inh)
Cc1cccc(-c2ccc3c(c2)C2CC3CCN2C)c1 (stereo not drawn)	none
CCCC#Cc1cnc2c(c1)C(=O)N([C@@H](C)CO)C[C@H](C)[C@@H](CN(C)C(=O)c1ccc(F)cc1)O2	none (no result: Yp Topo-I inh)
COCC(=O)N1CC[C@@H]2[C@@H](CO)N(C)c3ccc(-c4ccc(F)cc4)cc3[C@@H]21	BioA inh-1 61 (no result: TcdB inh, Yp Topo-I inh) | BioA inh-2 inactive | HepG2 tox 2 inactive | 3T3 cytotox 5 inactive
CCC(=O)N1CC[C@@H]2[C@@H](CO)N(C)c3ccc(-c4cccc(F)c4)cc3[C@@H]21	BioA inh-1 68 (no result: TcdB inh, Yp Topo-I inh) | BioA inh-2 inactive | HepG2 tox 2 inactive | 3T3 cytotox 5 inactive
C=CCn1c(SCc2c(C(=O)OC)sc(N)c2C(=O)OC)nnc1-c1ccc(Br)cc1	BioA inh-1 59.3 (no result: TcdB inh) | BioA inh-2 inactive | HepG2 tox 2 inactive | 3T3 cytotox 5 inactive
COc1cccc(-c2cc(NC=O)c3ncc(-c4cccc(C(=O)N(C)C)c4)n3c2)c1	none
O=C(Nc1ccccc1)N1CCN(Cc2ccc3c(c2)OCO3)CC1	BioA inh-1 76.1 | BioA inh-2 inactive | HepG2 tox 2 inconclusive | 3T3 cytotox 5 inconclusive
COc1ccc2c3c([nH]c2c1)[C@@H](CO)N(C(=O)c1cccc(F)c1)CC31CN(C(=O)CC2CC2)C1	none (no result: BioA inh-1, Yp Topo-I inh)
COc1ccc(CCNC(=O)c2cnc3n(c2=O)CCS3)cc1OC	BioA inh-1 47.7 (no result: TcdB inh) | BioA inh-2 inactive | HepG2 tox 2 inactive | 3T3 cytotox 5 inactive
O=C(COC(=O)C1CCC1)Nc1ccccc1Sc1ccccc1	none (no result: TcdB inh)
CC1(C)Cc2c(sc3ncn(N)c(=N)c23)CO1	none (no result: TcdB inh)
CN(C)C(=O)c1cccc(-c2ccc3c(c2)[C@H]2[C@H](CCN2C(=O)c2ccccc2)[C@@H](CO)N3C)c1	none (no result: Yp Topo-I inh)
C/C=C/c1ccc2c(c1)O[C@@H](CN(C)C(=O)c1ccc3c(c1)OCO3)[C@@H](C)CN([C@@H](C)CO)S2(=O)=O	BioA inh-1 46.3 (no result: Yp Topo-I inh) | BioA inh-2 inactive | HepG2 tox 2 inactive | 3T3 cytotox 5 inactive
CN(C)CC(=O)Nc1ccc2c(c1)[C@@H]1C[C@H](CC(=O)N3CCOCC3)O[C@H](CO)[C@@H]1O2	none (no result: TcdB inh, Yp Topo-I inh)
COCCNC(=O)C[C@@H]1CC[C@@H]2[C@@H](COc3ccc(NC(=O)Nc4cccc(F)c4)cc3C(=O)N2C)O1	BioA inh-1 40 (no result: Yp Topo-I inh) | BioA inh-2 inactive | HepG2 tox 2 inactive | 3T3 cytotox 5 inactive
C[C@@H]1CN([C@@H](C)CO)C(=O)c2cccc(NS(=O)(=O)c3ccc(F)cc3)c2O[C@@H]1CN(C)C(=O)Nc1cccc2ccccc12	none (no result: Yp Topo-I inh)
N#C[C@@H]1[C@@H](c2ccc(C#CC3CCCCC3)cc2)[C@@H](CO)N1C(=O)Cc1ccccn1	none (no result: Yp Topo-I inh)
COc1cc(/C=C/C(=O)NCc2cccnc2)cc(OC)c1OC	none (no result: TcdB inh)
CC(C)NC(=O)N1CCCCN2[C@H](CO)[C@@H](c3ccc(C#CC4CC4)cc3)[C@@H]2C1	none (no result: Yp Topo-I inh)
CCOc1ccc(C(=O)Nc2cc3c(cc2N2CCCC2)n(CC)c(=O)n3CC)cc1OCC	BioA inh-1 57 | BioA inh-2 inactive | HepG2 tox 2 inactive | 3T3 cytotox 5 inactive
CCC(C(=O)N1CCN(Cc2ccc3c(c2)OCO3)CC1)n1nnc2ccccc2c1=O (stereo not drawn)	none (no result: BioA inh-1)
C/C=C/c1ccc([C@H]2[C@@H](CO)N(C(=O)COC)[C@@H]2CNC(=O)C2CCC2)cc1	none (no result: BioA inh-1, Yp Topo-I inh)
Cn1cc(C(=O)C(=O)N2CCCc3ccccc32)c2ccccc21	none
COc1ccc2c3c([nH]c2c1)[C@@H](CO)N(C(=O)c1ccc(F)cc1)CC31CN(C(=O)NC(C)C)C1	none (no result: BioA inh-1, Yp Topo-I inh)
COc1ccc(NC(=O)c2ccc(NC(=O)c3cccs3)cc2)cc1	none
CC(=O)Nc1ccc2c(c1)C(=O)N(C)[C@H]1CC[C@H](CC(=O)NCC3CC3)O[C@@H]1CO2	none (no result: Yp Topo-I inh)
C[C@@H]1CN([C@@H](C)CO)S(=O)(=O)c2ccc(-c3cccc(F)c3)cc2O[C@H]1CN(C)C(=O)c1cccc(F)c1	none (no result: Yp Topo-I inh)
CC(=O)N(C)C[C@@H]1OCc2ccccc2-c2c(n(C)c3ccccc23)C(=O)N([C@H](C)CO)C[C@@H]1C	none (no result: Yp Topo-I inh)
COc1ccc(S(=O)(=O)N(C)C[C@H]2Oc3c(NC(=O)Nc4ccc5c(c4)OCO5)cccc3C(=O)N([C@@H](C)CO)C[C@@H]2C)cc1	none (no result: Yp Topo-I inh)
COc1cc(C(=O)Nc2cccnc2)cc(OC)c1OC	BioA inh-1 80 | BioA inh-2 inactive | HepG2 tox 2 inactive | 3T3 cytotox 5 inactive
Cc1cccc(C2c3[nH]c4ccccc4c3CCN2C(=O)CN2CCOC2=O)n1 (stereo not drawn)	BioA inh-1 52 | BioA inh-2 inactive | HepG2 tox 2 inactive | 3T3 cytotox 5 inactive
CC1=CC2=NC(=O)/C(=C\c3cc(C)n(-c4ccccc4F)c3C)C(=N)N2O1	BioA inh-1 41.0 | BioA inh-2 inactive | HepG2 tox 2 inactive | 3T3 cytotox 5 inactive
O=C(Nc1cccc(Cl)c1)N1C[C@H]2[C@@H](c3ccccc31)[C@H](CO)N2C(=O)c1cccnc1	none (no result: Yp Topo-I inh)
COc1ccccc1-c1cnc2c(c1)C(=O)N([C@H](C)CO)C[C@@H](C)[C@H](CN(C)Cc1cncnc1)O2	none (no result: Yp Topo-I inh)
Cc1cc(NC(=O)CN(C)S(=O)(=O)c2cnc[nH]2)ccc1Br	BioA inh-1 42 | BioA inh-2 inactive | HepG2 tox 2 inactive | 3T3 cytotox 5 inactive
COc1ccc(-c2cc(NC=O)c3ncc(-c4cccc(C(=O)N(C)C)c4)n3c2)cn1	BioA inh-1 42 | BioA inh-2 inactive | HepG2 tox 2 inactive | 3T3 cytotox 5 inactive
O=C(c1cccc(F)c1)N1CC[C@@H]2[C@H](CO)Nc3ccc(-c4cccc(F)c4)cc3[C@@H]21	BioA inh-1 40.7 (no result: TcdB inh, Yp Topo-I inh) | BioA inh-2 inactive | HepG2 tox 2 inactive | 3T3 cytotox 5 inactive
CN(C)C(=O)C[C@@H]1CC[C@@H]2[C@H](COC[C@@H](O)CN2Cc2ccc(C(F)(F)F)cc2)O1	none (no result: Yp Topo-I inh)
O=C(c1ccc2c(c1)OCO2)N1CC[C@@H]2[C@H](CO)Nc3ccc(-c4ccc(F)cc4)cc3[C@@H]21	BioA inh-1 89.9 (no result: Yp Topo-I inh) | BioA inh-2 inactive | HepG2 tox 2 inactive | 3T3 cytotox 5 inactive
Fc1cccc(NC(=S)NNc2ccccc2)c1	none
Cc1cnc(C(=O)Nc2ccc(-n3cnnn3)cc2)cn1	none (no result: TcdB inh)
C[C@H]1CN([C@@H](C)CO)C(=O)Cc2cc(NS(=O)(=O)c3cn(C)cn3)ccc2O[C@@H]1CN(C)C(=O)Nc1ccccc1	none (no result: Yp Topo-I inh)
CN1[C@@H]2c3ccc(/C=C/c4ccccc4)c(=O)n3C[C@H]1[C@H](CO)[C@H]2C(=O)NC1CCCCC1	none (no result: BioA inh-1, Yp Topo-I inh)
CC(=O)N1CC2(C1)[C@@H](c1ccccc1)[C@@H](CO)N2Cc1cccc(Cl)c1	none (no result: BioA inh-1, Yp Topo-I inh)
COc1ccc(NC(=O)c2cnc(C)cn2)cc1-n1cnnn1	BioA inh-1 51.2 (no result: TcdB inh) | BioA inh-2 inactive | HepG2 tox 2 inactive | 3T3 cytotox 5 inactive
